# From PubChem
# D1 potentiator – potentiators of human D1 dopamine receptor | P21728 | HEK293 TREx D1 cells, calcium flux, dopamine EC20 potentiation | potentiation, % at 10 µM | actives 0.036% (n = 360,000); in the data active = potentiation above about 30%; note: 0% is about no effect
# Target sequence (P21728 whole entry, looked up): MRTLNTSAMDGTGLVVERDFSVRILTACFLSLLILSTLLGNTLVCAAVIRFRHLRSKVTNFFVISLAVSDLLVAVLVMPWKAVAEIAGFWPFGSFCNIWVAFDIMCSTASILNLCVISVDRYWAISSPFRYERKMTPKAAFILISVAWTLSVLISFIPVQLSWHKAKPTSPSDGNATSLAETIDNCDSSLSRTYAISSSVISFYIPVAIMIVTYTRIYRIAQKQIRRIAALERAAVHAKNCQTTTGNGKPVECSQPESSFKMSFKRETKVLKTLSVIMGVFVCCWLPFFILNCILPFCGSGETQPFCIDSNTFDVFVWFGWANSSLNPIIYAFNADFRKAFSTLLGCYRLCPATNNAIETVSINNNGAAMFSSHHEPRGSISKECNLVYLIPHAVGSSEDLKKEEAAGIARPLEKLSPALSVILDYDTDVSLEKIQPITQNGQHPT
# TRHR ag – agonists of human TRH receptor; TRHR cells, calcium flux fluo-8, FDSS agonist mode; activation, % at 2 µM; actives 0.18% (n = 360,000); AID 493084; note: 0% is about no effect
#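 Steps: seed TRHR cells overnight; add fluo-8 no-wash Ca dye, RT 30 min–1.5 h; record 10 s baseline; pin-transfer compounds; monitor fluorescence 1 cycle/s for the agonist window. Calcium increases flag candidate agonists.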
# D1 agonist – agonists of human D1 dopamine receptor. actives 1% (n = 360,000). HEK293 T-REx D1 cells, calcium flux, agonist mode. P21728. activation, % at 2 µM; note: 0% is about no effect
#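 Agonism was scored from calcium flux recorded over 180 s (1 read/s) after pintool compound addition, following a 10-cycle baseline. Cells were inducible force-coupled HEK293 TREx D1, plated overnight at 30 C and loaded with no-wash calcium dye.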
# D1 antag – antagonists of human D1 dopamine receptor | P21728 | HEK293 TREx D1 cells, calcium flux, dopamine EC80; active compounds read low | activity change, negative = inhibition, % at 10 µM | actives 3.2% (n = 360,000) | AID 504652; in the data active = activity change below about -30%; note: % is set by controls: 0 for no effect and ±100 for the full control effect
#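 Compound effects on dopamine-evoked calcium signalling were measured in tetracycline-induced HEK293 Trex D1 cells. Dopamine at EC80 followed a 180 s compound pre-read, and fluorescence was tracked kinetically for 180 s more.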
# TRHR enhancer – allosteric enhancers of human TRH receptor; P34981; TRHR cells, fluo-8 calcium fluorescence, EC20 TRH enhancement; enhancement, % at 2 µM; actives 0.66% (n = 360,000); AID 493056; in the data active = enhancement above about 30%; note: 0% is about no effect
#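 Enhancer read-out: after compound pinning and an initial kinetic agonist-mode read, an EC20 of TRH (10 nM final) was injected and fluo-8 calcium signal (Ex 480/Em 530) followed at 1 s/cycle for 100 cycles in TRHR-expressing cells.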
# Starred values were filed as active, the others as inactive; . = no result given; ! = not confirmed by another sample. In the library only some 4.7% were active in any assay of this set; here they are far more common. Cut-off read from the data, not from the text of the source, unless noted: active = activation above about 30%; inactive = the rest.
SMILES,D1 potentiator,TRHR ag,D1 agonist,D1 antag,TRHR enhancer
Clc1ccc(CN2C3=NCCCN3c3ccccc32)cc1,-9,0,72*,-60*,3
COc1ccc(-c2noc(Cn3cc(S(=O)(=O)N4CCCC4)ccc3=O)n2)cc1,-1,0,2,2,-5
Cc1ccc2[nH]c(=O)c(CN(Cc3nnnn3Cc3ccccc3)C3CCCC3)cc2c1,6,0,-1,2,33*
COc1cccc(CN(C(=O)c2cccc(OC)c2)C2CCS(=O)(=O)C2)c1 (configuration not stated),-6,0,5,50,-6
CCOc1ccc(CNc2cc(C)nc3nc(-c4cccc(C)c4)nn23)cc1OC,-3,0,1,-10,0
COc1cc(CC(=O)OCC(=O)NCc2ccc(C)cc2)cc(OC)c1OC,6,0,2,21,-3
COc1ccc(Cl)cc1NC(=O)CN(C)S(=O)(=O)c1ccc2c(c1)CCCN2C(C)=O,-4,-1,4,0,-2
COc1ccc(Cn2ncc3c4sc(C)cc4n(C)c3c2=O)cc1F,5,-1,0,-13,5
Cc1cccc(CS(=O)(=O)CC2Nc3ccc(C(=O)NCc4ccccc4Cl)cc3NC2=O)c1 (configuration not stated),-1,0,-4,-5,3
COc1cc(CNCc2ccc(Br)cc2)cc(OC)c1,-8,0,82*,-4,14
COC(=O)CSc1nnc(-c2cnccn2)n1C,0,0,1,3,-1
Cc1cccc(-c2noc(-c3cc(C(C)C)[nH]n3)n2)c1,-3,5,42*,-9,-6
Cc1cccc(OCCCCn2c(C3CC(=O)N(c4ccccc4Cl)C3)nc3ccccc32)c1 (configuration not stated),-3,1,25,-1,33*
O=C(COC(=O)C12CC3CC(CC(O)(C3)C1)C2)Nc1ccc(Cl)cc1F,2,-1,0,-4,-3
CS(=O)(=O)N(CC(=O)N1CCc2ccccc2C1)c1cccc([N+](=O)[O-])c1,-4,0,1,-78*,32*
COc1cc(OC)cc(C(=O)Nc2ccc3nc(N4CCCCC4)cc(C)c3c2)c1,5,0,-1,-46*,5
O=C(c1ccc(-c2ccccc2)cc1)c1ccccc1C(=O)N1CCOCC1,-4,0,2,14,4
CC(C)(C)NC(=O)CSC(=Nc1cccc(F)c1)NC#N,-16,1,2,-40*,-4
COc1cc(CC(=O)OCC(=O)Nc2ccccc2C#N)cc(OC)c1OC,.,0,27,-18,8
COCCc1nn2c(=O)cc(COC(=O)c3ccc(Br)cc3)nc2s1,-7,0,8,-4,-5
CCOc1ccc(-n2c(-c3ccccc3)c(C)n3c4c(=O)n(C)c(=O)n(C)c4nc23)cc1,-1,0,-1,-10,6
CCc1ccc(NS(=O)(=O)c2ccc(OC)c3ncccc23)cc1,0,0,12,-31*,2
NC(=O)c1c(NC(=O)C2COc3ccccc3O2)sc2c1CCN(Cc1ccccc1)C2 (configuration not stated),-1,38*,105*,-25,1
CCN(CC)c1ccc2cc(C(=O)Nc3cccnc3N3CCOCC3)c(=O)oc2c1,5,4,9,-4,9
CCN(CC(=O)Nc1c(F)cccc1F)C(=O)c1ccc(COc2ccccc2)cc1,1,-1,1,5,-4
SMILES,D1 potentiator,TRHR ag,D1 agonist,D1 antag,TRHR enhancer
COc1ccc(NC(=O)CCc2c(C)nc3cc(-c4cccc(F)c4)nn3c2C)cc1Cl,-7,0,0,-23,40*
CC(=O)c1sc(NC(=O)C2(F)C(F)(F)C(F)(F)C(F)(F)C(F)(F)C2(F)F)nc1C,4,-1,23,-35*,2
O=C(CN1C(=O)COc2ccc(S(=O)(=O)N3CCCCCC3)cc21)N1CCN(c2cccc(Cl)c2)CC1,5,1,3,16,3
O=C(c1cccc(F)c1)N1CCN(Cc2c[nH]c3ccccc23)CC1,-5,1,1,-55*,-2
COc1ccc2c(C)c(CCC(=O)NCc3ccc(C)cc3)c(=O)oc2c1,2,0,-3,1,0
O=C(CCCCCCCCN1C(=O)c2ccccc2C1=O)N1CCOCC1,-6,0,9,-24,0
O=C(CN1CCc2ccccc2C1)N1CCN(S(=O)(=O)c2ccccc2)CC1,-6,-1,3,-35*,-3
COc1ccc(-c2cc(C(=O)OCc3ccccn3)c3ccccc3n2)cc1,-7,1,13,-34*,-9
CCOc1ccc(NC(=O)c2cn(-c3ccc(OCC)cc3)c(=O)c3cc(OC)c(OC)cc23)cc1,-18,1,4,-3,-1
CCCCc1ccc(NC(=S)NCc2cccs2)cc1,0,0,8,-32*,-3
CC(CC(=O)N1CCN(c2cccc(Cl)c2)CC1)S(=O)(=O)c1ccc2c(c1)NC(=O)CO2 (configuration not stated),-6,0,10,-15,-2
CC/C(=C(\c1ccccc1)c1ccc(OCCN(C)C)cc1)c1ccccc1,-5,-1,87*!,32,-2
OC(COCC1COc2ccccc2O1)CN1CCc2ccccc2C1 (configuration not stated),-10,-1,33*,-17,2
Cn1cc(CCNC(=O)C2CCC(=O)N(CCc3ccc(Cl)cc3)C2)cn1 (configuration not stated),-18,0,0,-52*,-7
Cc1cc(=O)oc2cc(NS(=O)(=O)c3ccccc3)ccc12,2,0,1,-95*,8
COc1cccc(/C=N/Nc2snc(SC)c2C#N)c1O,-1,5,37*,-41*,-11
